Arbovirus anti: arbovirus infection inhibition; arbovirus infection cell-based antiviral screen; inhibition, % at 10 µM; hit rate 0.37% among 200,000; in the data active means inhibition above about 30%
HSV replic up: HSV replication enhancement. AID 1956. HSV replication augmentation in cells, fold increase. maximum fold increase. hit rate 0.005% among 220,000; in the data active means maximum fold increase above about 1.5; inconclusive means no clear call, values can overlap the other calls; tested in PC3 cells
ROMK primary: modulators of human ROMK potassium channel; hit rate 2% among 130,000; B-score at 10 µM; Tet-inducible ROMK, thallium flux fluorescence; actives lie on both sides; AID 1918; P48048;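 active means signal ratio slope over the read window, or its plate-corrected B-score, at least 3 SD from the plate mean, either direction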;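 further: B-score of the F/F0 ratio slope over 7 to 12 s after thallium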
Target sequence (P48048 whole entry, looked up): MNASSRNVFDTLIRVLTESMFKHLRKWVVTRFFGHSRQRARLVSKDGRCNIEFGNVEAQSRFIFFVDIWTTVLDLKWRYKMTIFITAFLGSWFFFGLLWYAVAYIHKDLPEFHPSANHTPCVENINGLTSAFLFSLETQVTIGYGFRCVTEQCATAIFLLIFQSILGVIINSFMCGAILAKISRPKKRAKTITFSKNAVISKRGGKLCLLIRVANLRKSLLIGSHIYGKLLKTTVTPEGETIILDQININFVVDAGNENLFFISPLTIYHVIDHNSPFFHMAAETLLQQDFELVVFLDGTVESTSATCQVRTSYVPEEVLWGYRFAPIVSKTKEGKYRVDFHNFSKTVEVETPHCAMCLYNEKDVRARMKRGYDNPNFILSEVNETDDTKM
Calpain2 inh: inhibitors of pig calpain II | inhibition, % at 16 µM | AID 1236 | hit rate 0.37% among 220,000 | purified calpain II, fluorogenic peptide substrate, 30 min;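 active means inhibition above about 50%, limit read from the data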
Efa HMGR inh: inhibitors of class II HMG-CoA reductase from Enterococcus faecalis; purified E. faecalis HMGR, NADPH absorbance 340 nm kinetic; inhibition, % at 10 µM; hit rate 0.41% among 190,000; AID 1066;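 active means inhibition above a set limit, the median over all tested compounds plus 3 SD, cut at about 9.5% in these data; inconclusive means no clear call, values can overlap the other calls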;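 further: enzyme runs in reverse so mevalonate oxidation gives rising NADPH absorbance; 0% = complete reaction with DMSO and 100% = background rate lacking mevalonate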
An asterisk follows results filed as active; i = inactive; ? = inconclusive; / = no result shown. Shown are actives, neighbours in structure and some others; about 2.1% of the full set was active somewhere.

SMILES	Arbovirus anti	HSV replic up	ROMK primary	Calpain2 inh	Efa HMGR inh
CCC(CC)C(=O)c1c[nH]c(C(=O)NCc2cccs2)c1	-8	i	-0.36	-4	11*
CC(NC(=O)Nc1nnc(C(F)(F)F)s1)(C(F)(F)F)C(F)(F)F	-22	i	-3.5*	36	-4
O=c1c2c(-c3ccccc3)csc2ncn1/N=C/c1ccc(O)c([N+](=O)[O-])c1	7	i	-0.56	56*	-4
O=C1C(Cl)=C(Nc2ccccc2)C(=O)c2ccccc21	-36	i	-0.055	43	1
COc1cccc(C2=CC(c3cccs3)n3nnnc3N2)c1 (configuration not stated)	-6	/	-0.067	68*	-4
Nc1nc(-c2ccccn2)nc(N)c1Cc1ccc(Cl)cc1Cl	-28	i	0.019	-7	-2
COCCN1C(=O)/C(=C/c2ccc(Oc3ccc([N+](=O)[O-])cn3)c(OC)c2)SC1=Nc1ccccc1	32*	i	-0.19	-51	0
COc1cccc(C(=O)Nc2cccc(-c3nnc(-c4ccco4)o3)c2)c1	-4	i	-1.2	56*	-4
CCCCn1c(-c2csc(CC)c2)n[nH]c1=S	0	i	/	8	-2
COc1ccc(/C=C(/NC(=O)c2ccco2)C(=O)N2CCCC2=O)cc1	1	i	0.14	-11	-7
CC1CCc2c(sc(NC(=O)c3ccccc3C(=O)O)c2C#N)C1 (configuration not stated)	59*	i	/	-1	2
CN1CCS/C1=C\C=C1/SC(=S)N(CC(=O)O)C1=O	-10	/	/	64*	-6
COc1cc(N2C(=O)CSC23C(=O)Nc2ccccc23)cc(OC)c1OC (configuration not stated)	0	i	0.016	-7	-1
COc1ccc(/C=N/Nc2nccnc2Cl)c(OC)c1	-5	i	-0.098	-11	18*
COc1cccc(N=Nc2c(=O)[nH]n3c(=O)c4c([nH]c23)CCC4)c1	9	i	1.2	-62	-2
COc1ccc(S(=O)(=O)N(C)C)cc1NC(=O)Cc1c[nH]c2ccccc12	-8	i	1.2	7	-2
Cc1ccc(OCCCC(=O)NCc2ccco2)cc1	-3	i	/	16	-7
COc1ccc(N2C(=O)N(Cc3ccccc3F)c3ccccc3S2(=O)=O)cc1	-10	i	-0.18	58*	-5
C=CCNC(=S)Nc1cccc(N)c1	-1	i	1.2	-4	-3
CCN(CC)C(=S)NC(=O)c1ccc(OC)c(Br)c1	2	i	4.6*	8	-2
Cc1ccc(C2C=C(c3ccc4c(c3)OCO4)Nc3ncnn32)cc1 (configuration not stated)	85*	/	-0.21	-226	-2
CC(C)(C)N(Cc1ccccc1)C(=O)c1ccc(Br)o1	0	i	0.32	37	-3
Cc1nn(-c2cccc(Cl)c2)c2nc(-c3ccco3)cc(C(=O)O)c12	19	i	0.98	i	-3
Cc1ccc(CNC(=O)c2ccc(CN3CCOCC3)cc2)cc1	-5	i	0.17	10	11*
Nc1n[nH]c(N)c1N=Nc1ccc(F)cc1	10	i	0.59	51*	2
SMILES	Arbovirus anti	HSV replic up	ROMK primary	Calpain2 inh	Efa HMGR inh
Cc1ccc(N(Cc2cc3cc(C)ccc3[nH]c2=O)S(=O)(=O)c2ccccc2)cc1	-11	i	/	-6	-9
Cc1cc(N2CCN(S(=O)(=O)c3ccc(Cl)c(Cl)c3)CC2)c2ccccc2n1	-12	i	0.99	-5	-7
O=c1c2ccccc2nnn1CSc1ccc2ccccc2n1	17	i	-0.89	16	-5
C(=N\Nc1nc(-c2ccccc2)cs1)/c1cccs1	35*	i	/	6	-2
CCCCCC1CCC(c2ccc(/C(N)=N/O)cc2)CC1 (configuration not stated)	/	i	/	6	/
CCCCn1c(-c2csc3c2CCCC3)n[nH]c1=S	-3	i	-0.58	24	0
CCCn1c(SCc2nc3ccccc3s2)n[nH]c1=O	5	i	-0.014	50*	4
Cc1ccc(C2CC(=O)c3cnn(-c4nc(C)cc(C)n4)c3C2)cc1 (configuration not stated)	36*	i	0.8	-22	-10
c1csc(-c2csc3ncnc(NCCCN4CCOCC4)c23)c1	18	i	/	-7	0
Cc1c(N=C(N)/N=C(\N)Nc2ccc(Br)cc2)c(=O)n(-c2ccccc2)n1C	4	i	-0.18	12	-1
Cc1nc(CS(=O)c2ccc(Cl)cc2)cc(NCc2ccc(Cl)cc2Cl)n1 (configuration not stated)	85*	i	-0.022	35	-6
O=C(N/N=C/c1ccc(Cl)c([N+](=O)[O-])c1)C1CC1	13	i	-2.1	54*	-10
O=C(c1ccccc1)N(Cc1ccc2c(c1)OCO2)Cc1nc2ccccc2c(=O)[nH]1	-2	i	3.2*	34	-5
COC(=O)c1cccc(NC(=O)CSc2nc3cccnc3n2C)c1	1	i	-3.4*	8	-1
CC(=O)c1sc(NC(=O)c2ccccc2)nc1-c1ccccc1	-5	i	0.55	13	2
COc1cc(C)nc(NC(=S)N(C)C(=O)c2ccccc2)n1	/	i	/	-1	/
Cc1ccc2cc(C3CC(c4ccco4)=NN3S(=O)(=O)c3ccccc3)c(Cl)nc2c1 (configuration not stated)	37*	i	/	-24	-6
CCC(=O)Nc1ccc2c(c1)nc1n2CCN(C2CCCCC2)C1	1	i	0.73	-248	1
Cc1nc(NS(=O)(=O)c2ccccc2C)c2c3c(sc2n1)CCC3	38*	i	/	-51	3
CCC(=O)C1=C(N2CCCC2)CC(C)(C)CC1=O	7	i	-0.89	7	-1
Cc1ccc(NC2OC(CO)C(O)C2O)cc1[N+](=O)[O-] (configuration not stated)	1	i	1.3	85*	-8
Cn1c(N)c(C(=O)COC(=O)C2(c3ccc(F)cc3)CCCC2)c(=O)n(C)c1=O	-3	i	/	76*	-1
O=C(NC(=S)Nc1ccc2cn[nH]c2c1)c1ccccc1	1	i	-0.066	5	-1
COc1ccc(CCNC(=S)Nc2ccc(OC)cc2)cc1	-2	i	-0.012	-3	-2
CCCCCCNC(=O)C(=O)NCCc1ccc(Cl)cc1	-8	i	1.4	19	47*
SMILES	Arbovirus anti	HSV replic up	ROMK primary	Calpain2 inh	Efa HMGR inh
NS(=O)(=O)c1cccc(NC(=O)Cn2cc(C(F)(F)F)cc(Cl)c2=O)c1	/	i	/	19	/
Cc1ccc(-c2ccc(C(=O)O)[nH]2)cc1	5	i	0.3	-6	-3
COc1ccc(C(=O)C23CC4CC(C2)CC(C(=O)c2ccc(OC)cc2)(C4)C3)cc1	7	i	-0.76	63*	0
CC(=O)c1sc(-c2ccccc2)cc1NS(=O)(=O)c1ccc(C)cc1	/	i	2.7*	6	/
CC(C)OC(=O)CSc1nnc(COc2ccc([N+](=O)[O-])cc2)n1C	14	i	0.43	52*	0
COc1ccc(C(=O)Nc2sc(C)c(C)c2CN2CC(C)OC(C)C2)cc1 (configuration not stated)	-5	i	-0.049	-254	3
